Source: ChEMBL document CHEMBL3988442, “University of Dundee, Small-Polar-MMV Screening Library” (2021)
For some assays here: Measured potencies and affinities stand elsewhere.

Columns and labels:
Design in all cases: scale not given: direction of the effect not stated beside the values
[1] = target: Protein translocase subunit SecA (Escherichia coli (strain K12)) (UniProt P10408); test: Assay to Identify E. coli SecA ATPase Inhibitors; type: functional; conditions: 30 µM
[2] = target: T1, Ubiquitin-activating enzyme e1, putative (Leishmania donovani (strain BPK282A1)) (UniProt E9BSI1); test: Leishmania donovani Ubiquitin Activating Enzyme (LdE1); type: functional; conditions: 30 µM
T1 sequence (whole entry): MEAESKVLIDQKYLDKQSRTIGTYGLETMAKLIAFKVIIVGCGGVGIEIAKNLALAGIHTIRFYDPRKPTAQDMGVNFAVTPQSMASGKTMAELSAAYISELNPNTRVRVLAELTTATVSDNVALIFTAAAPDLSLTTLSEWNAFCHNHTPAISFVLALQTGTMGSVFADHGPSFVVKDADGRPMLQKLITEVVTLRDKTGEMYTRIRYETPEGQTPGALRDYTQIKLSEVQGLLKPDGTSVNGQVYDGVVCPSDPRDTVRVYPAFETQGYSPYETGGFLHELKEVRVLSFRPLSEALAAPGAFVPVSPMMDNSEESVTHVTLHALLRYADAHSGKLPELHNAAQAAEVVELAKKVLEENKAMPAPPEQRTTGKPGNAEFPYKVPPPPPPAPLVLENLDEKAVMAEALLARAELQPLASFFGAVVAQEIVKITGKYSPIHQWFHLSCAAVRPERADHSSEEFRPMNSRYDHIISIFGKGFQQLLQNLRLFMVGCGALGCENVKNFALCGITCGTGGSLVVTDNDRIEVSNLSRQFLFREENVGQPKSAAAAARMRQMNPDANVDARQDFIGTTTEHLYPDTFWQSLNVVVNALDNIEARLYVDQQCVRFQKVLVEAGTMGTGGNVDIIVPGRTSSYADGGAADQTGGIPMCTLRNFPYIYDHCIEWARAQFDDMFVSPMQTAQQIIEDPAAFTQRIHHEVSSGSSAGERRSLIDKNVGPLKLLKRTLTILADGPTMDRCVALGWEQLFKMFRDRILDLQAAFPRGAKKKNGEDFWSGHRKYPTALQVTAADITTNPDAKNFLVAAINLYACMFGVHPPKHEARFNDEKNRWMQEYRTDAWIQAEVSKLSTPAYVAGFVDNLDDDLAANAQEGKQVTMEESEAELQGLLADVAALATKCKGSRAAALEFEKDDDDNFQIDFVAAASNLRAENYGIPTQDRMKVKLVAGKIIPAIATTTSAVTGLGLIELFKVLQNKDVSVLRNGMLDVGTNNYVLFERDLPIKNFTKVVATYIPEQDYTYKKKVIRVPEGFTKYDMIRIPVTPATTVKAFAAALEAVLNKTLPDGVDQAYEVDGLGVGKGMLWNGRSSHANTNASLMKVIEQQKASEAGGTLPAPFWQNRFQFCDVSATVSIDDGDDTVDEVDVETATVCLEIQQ

[3] = target: AMP-activated protein kinase, AMPK (Homo sapiens) (UniProt P54646+O43741+P54619+Q9UGJ0+Q9Y478+Q13131+Q9UGI9); test: AMP-dependent Kinase enzyme assay. An in vitro enzyme assay that detects ADP turnover that is directly proportional to AMPK activity. This uses naive AMPK that is activated during the assay with MK-8722; type: functional; conditions: 30 µM
[4] = target: Sialic acid-binding Ig-like lectin 9 (Homo sapiens) (UniProt Q9Y336); test: Hs-Siglec9 ALPHAscreen SOP 20170721; conditions: 10 µM
[5] = test system: Trypanosoma cruzi; test: Trypanosoma cruzi phosphomannomutase and mannose-1-phosphate guanylyltransferase assay; type: functional; conditions: 10 µM
[6] = target: T2, Arginase-2, mitochondrial (Homo sapiens) (UniProt P78540); test: in vitro enzyme assay to detect the production of urea directly proportional to the activity of Arginase II; type: functional; conditions: 33.3 µM; also: in the data most compounds retested in dose-response had high values
T2 sequence (whole entry): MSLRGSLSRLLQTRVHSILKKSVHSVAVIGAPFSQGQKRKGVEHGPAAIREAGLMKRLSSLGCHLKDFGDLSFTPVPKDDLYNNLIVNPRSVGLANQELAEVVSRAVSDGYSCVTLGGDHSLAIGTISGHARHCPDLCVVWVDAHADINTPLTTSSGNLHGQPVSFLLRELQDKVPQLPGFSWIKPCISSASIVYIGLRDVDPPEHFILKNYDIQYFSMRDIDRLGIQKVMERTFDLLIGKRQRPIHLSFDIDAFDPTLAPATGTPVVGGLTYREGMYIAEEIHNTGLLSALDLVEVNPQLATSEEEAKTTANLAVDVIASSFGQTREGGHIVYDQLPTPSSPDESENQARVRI

[7] = target: T3, Proteasome subunit beta (Trypanosoma cruzi) (UniProt O96673); test: Trypanosoma cruzi proteasome chymotrypsin-like activity (TcProtChymo) assay.; also: in the data most compounds retested in dose-response had high values; type: functional; conditions: 9.37 µM
T3 sequence (whole entry): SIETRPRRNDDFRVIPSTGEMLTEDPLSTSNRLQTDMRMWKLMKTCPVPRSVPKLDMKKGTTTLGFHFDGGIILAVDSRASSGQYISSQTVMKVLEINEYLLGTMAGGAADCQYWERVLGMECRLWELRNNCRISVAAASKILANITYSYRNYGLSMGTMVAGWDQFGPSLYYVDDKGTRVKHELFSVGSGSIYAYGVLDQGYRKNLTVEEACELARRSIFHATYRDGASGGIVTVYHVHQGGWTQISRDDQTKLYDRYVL

[8] = organism: Homo sapiens; test: To identify inhibition of the IFN signalling (Jak-Stat) pathway via expression of an eGFP reporter gene under the control of an IFN-stimulated response element (ISRE) containing MxA promoter.; type: functional; conditions: 30 µM
[9] = target: T4, Tyrosyl-tRNA synthetase, putative (Trypanosoma cruzi (strain CL Brener)) (UniProt Q4DSP6); test: Trypanosoma cruzi tyrosyl tRNA synthetase (TcYRS) _High Tyrosine SOP; type: functional; conditions: 30 µM; also: in the data most compounds retested in dose-response had high values
T4 sequence (whole entry): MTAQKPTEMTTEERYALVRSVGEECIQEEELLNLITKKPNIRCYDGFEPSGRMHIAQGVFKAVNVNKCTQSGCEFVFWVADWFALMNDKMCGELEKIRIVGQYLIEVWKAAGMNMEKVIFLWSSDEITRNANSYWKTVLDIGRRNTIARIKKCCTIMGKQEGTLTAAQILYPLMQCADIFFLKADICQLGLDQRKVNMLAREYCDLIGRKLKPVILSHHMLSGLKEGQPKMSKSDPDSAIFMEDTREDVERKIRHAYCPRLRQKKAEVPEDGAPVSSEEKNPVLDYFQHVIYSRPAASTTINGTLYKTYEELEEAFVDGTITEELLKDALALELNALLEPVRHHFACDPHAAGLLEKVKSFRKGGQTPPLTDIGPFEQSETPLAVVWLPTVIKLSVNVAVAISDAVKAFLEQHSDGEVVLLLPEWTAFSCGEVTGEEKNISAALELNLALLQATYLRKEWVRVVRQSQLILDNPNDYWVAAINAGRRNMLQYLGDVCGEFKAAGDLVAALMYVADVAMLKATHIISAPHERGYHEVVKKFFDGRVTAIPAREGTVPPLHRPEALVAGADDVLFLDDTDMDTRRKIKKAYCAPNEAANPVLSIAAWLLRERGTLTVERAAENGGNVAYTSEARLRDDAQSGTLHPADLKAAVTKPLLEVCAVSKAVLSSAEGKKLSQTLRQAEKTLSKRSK

[10] = target: T4, Tyrosyl-tRNA synthetase, putative (Trypanosoma cruzi (strain CL Brener)); test: Trypanosoma cruzi tyrosyl tRNA synthetase (TcYRS) SOP; type: functional; conditions: 30 µM
[11] = target: Chromo domain-containing protein 1 (Saccharomyces cerevisiae (strain ATCC 204508 / S288c) (Baker's yeast)) (UniProt P32657); test: ScCHD-1 Enzyme Inhibition Assay; type: functional; conditions: 30 µM; also: in the data most compounds retested in dose-response had high values
Chromo domain-containing protein 1 (Saccharomyces cerevisiae (strain ATCC 204508 / S288c) (Baker's yeast)), sequence (P32657 whole entry, the tested form may be a part): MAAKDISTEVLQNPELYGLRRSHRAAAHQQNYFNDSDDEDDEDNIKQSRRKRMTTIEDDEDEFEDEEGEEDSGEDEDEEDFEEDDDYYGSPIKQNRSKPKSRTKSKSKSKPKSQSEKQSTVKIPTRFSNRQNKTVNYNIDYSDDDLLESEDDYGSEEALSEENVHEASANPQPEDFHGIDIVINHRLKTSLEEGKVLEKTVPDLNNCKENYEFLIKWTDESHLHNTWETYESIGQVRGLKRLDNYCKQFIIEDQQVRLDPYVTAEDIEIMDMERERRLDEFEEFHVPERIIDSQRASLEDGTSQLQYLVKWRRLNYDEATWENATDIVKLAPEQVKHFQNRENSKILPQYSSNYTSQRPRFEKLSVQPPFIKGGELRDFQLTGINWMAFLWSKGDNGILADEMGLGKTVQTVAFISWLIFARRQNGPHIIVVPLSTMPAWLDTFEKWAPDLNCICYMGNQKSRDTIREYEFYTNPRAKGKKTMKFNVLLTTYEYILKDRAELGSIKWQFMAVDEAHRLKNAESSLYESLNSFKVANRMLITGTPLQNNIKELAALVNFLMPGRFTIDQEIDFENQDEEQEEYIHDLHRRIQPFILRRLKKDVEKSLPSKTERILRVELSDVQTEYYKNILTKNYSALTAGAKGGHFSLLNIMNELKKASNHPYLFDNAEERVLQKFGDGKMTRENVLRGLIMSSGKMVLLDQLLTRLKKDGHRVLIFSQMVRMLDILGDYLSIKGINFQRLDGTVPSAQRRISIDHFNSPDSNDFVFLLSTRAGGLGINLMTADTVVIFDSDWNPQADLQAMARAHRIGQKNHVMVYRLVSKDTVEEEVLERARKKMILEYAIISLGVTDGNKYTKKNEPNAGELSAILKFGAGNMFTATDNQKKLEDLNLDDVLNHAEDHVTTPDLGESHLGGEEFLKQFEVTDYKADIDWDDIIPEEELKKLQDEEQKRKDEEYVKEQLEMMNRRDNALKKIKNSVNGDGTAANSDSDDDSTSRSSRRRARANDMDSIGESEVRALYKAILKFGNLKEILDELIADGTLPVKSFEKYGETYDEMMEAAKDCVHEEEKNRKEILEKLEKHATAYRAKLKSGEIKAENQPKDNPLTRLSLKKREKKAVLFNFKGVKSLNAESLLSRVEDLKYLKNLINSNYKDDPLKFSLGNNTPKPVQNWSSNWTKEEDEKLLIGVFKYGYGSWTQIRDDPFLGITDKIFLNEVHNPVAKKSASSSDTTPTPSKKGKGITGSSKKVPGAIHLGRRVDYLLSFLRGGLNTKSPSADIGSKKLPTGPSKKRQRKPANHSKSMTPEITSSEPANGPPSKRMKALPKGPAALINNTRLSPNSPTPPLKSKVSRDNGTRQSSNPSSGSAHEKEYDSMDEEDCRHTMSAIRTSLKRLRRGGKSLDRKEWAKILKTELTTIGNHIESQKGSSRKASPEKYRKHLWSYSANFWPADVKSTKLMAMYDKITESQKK

Sialic acid-binding Ig-like lectin 9 (Homo sapiens), sequence (Q9Y336 whole entry): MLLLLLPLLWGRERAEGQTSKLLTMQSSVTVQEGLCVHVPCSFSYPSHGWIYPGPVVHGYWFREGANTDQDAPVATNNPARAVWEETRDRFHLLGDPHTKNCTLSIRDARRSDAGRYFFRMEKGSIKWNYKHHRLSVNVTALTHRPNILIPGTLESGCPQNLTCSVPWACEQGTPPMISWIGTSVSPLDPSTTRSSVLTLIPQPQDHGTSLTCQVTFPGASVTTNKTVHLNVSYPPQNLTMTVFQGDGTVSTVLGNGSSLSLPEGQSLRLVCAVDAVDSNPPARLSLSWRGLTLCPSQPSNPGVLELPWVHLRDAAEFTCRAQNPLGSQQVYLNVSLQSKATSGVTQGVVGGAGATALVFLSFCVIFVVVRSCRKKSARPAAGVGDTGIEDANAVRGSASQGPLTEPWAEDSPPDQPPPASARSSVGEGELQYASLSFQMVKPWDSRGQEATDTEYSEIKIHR
Protein translocase subunit SecA (Escherichia coli (strain K12)), sequence (P10408 whole entry): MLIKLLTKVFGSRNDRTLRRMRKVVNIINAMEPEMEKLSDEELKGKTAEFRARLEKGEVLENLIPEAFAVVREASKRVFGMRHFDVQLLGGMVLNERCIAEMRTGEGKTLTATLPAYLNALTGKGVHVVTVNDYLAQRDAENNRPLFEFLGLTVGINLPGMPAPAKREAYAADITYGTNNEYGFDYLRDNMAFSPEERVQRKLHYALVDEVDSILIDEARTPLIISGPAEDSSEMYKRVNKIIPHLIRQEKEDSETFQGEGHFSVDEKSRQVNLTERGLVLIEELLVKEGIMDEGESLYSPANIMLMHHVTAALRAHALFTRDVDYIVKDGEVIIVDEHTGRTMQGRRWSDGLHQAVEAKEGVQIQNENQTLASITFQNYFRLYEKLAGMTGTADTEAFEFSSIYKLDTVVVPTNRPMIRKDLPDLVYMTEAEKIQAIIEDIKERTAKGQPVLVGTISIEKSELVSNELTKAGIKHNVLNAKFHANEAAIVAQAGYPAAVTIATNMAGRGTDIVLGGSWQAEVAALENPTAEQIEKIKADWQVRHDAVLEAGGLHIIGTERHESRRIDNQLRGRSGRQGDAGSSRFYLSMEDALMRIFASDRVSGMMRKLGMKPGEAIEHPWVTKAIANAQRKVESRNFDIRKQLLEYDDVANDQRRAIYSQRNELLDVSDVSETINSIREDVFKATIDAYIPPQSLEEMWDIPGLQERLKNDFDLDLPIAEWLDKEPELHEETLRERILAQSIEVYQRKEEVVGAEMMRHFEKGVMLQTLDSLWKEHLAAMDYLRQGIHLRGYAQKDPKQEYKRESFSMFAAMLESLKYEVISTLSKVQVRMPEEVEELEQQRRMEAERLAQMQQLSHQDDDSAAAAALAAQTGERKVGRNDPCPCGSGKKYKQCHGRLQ

Row | SMILES | Percent Effect [1] [%] | Percent Effect [2] [%] | Percent Effect [3] [%] | Percent Effect [4] [%] | Percent Effect [5] [%] | Percent Effect [6] [%] | Percent Effect [7] [%] | Percent Effect [8] [%] | Percent Effect [9] [%] | Percent Effect [10] [%] | Percent Effect [11] [%]
1 | CCc1cnc(CN(C)C2CCN(CCc3ccccn3)C2)o1 (stereo unspecified) | 3.36 | 9.72 | -16 | 1.45 | -3.21 | 3.97 | 25.6 | 0.763 | 10.5 | 5.13 | 107
2 | O=C(NC1(c2cccc(F)c2)CCOCC1)c1cc[nH]n1 | -4.6 | 5.2 | 0.0633 | 4.75 | 0.885 | -23.4 | 5.32 | 4.47 | 2.15 | 3.7 | -1.53
3 | CNC(=O)[C@@]12CCO[C@@H]1CCN(S(=O)(=O)c1cccnc1)C2 | -5.53 | 10.8 | 0.489 | -1.11 | 4.99 | -3.5 | 9.96 | 4.96 | 5.41 | 12.8 | 0.201
4 | Cn1c2c(ccc1=O)CC(NS(C)(=O)=O)CC2 (stereo unspecified) | -7.68 | 5.33 | 5.05 | -7.17 | -1.97 | -0.233 | -1.15 | 20.7 | 2.13 | -3.85 | -1.57
5 | Cc1cc(C)n(CC2CCCN2C(=O)CCCNc2ncccn2)n1 (stereo unspecified) | -3.06 | 5.26 | 1.29 | 7.88 | 3.01 | 1.15 | 5.68 | -8.34 | 6.37 | 9.76 | -0.0349
6 | COc1c(C2CCCN2C(=O)c2csc(C(C)C)n2)c(C)nn1C (stereo unspecified) | -5.84 | 5.2 | 2.93 | 11.7 | 0.187 | 1.07 | -5.91 | 8.75 | 3.88 | 9.76 | 0.696
7 | CCCN(C)C(=O)c1ccc2c(c1)[nH]c(=O)n2CCOCC | -5.32 | 2.7 | -7.14 | 42 | 8.11 | 2.38 | 9.65 | -3.55 | 2.65 | 17.1 | -9.7
8 | Cn1nc2c(cc1=O)CN(CC(=O)Nc1ccc(Cl)cn1)CC2 | -3.42 | 18.1 | -417 | 5.46 | -0.291 | -1.32 | 12.3 | -2.31 | -2.1 | -5.13 | -1.83
9 | O=C(NCCc1cccc(O)c1)NC1CCN(c2ccccc2)C1=O (stereo unspecified) | -7.43 | 0 | 2.02 | -1.23 | -2.82 | 1.04 | 11.7 | -6.77 | -1.64 | 1.24 | -4.31
10 | O=C(NCCNC(=O)N1CCC(c2ccccc2)C1)C1CC1 (stereo unspecified) | -2.18 | 18.9 | -5.02 | 22 | 4.44 | 2.38 | 15.5 | 8.1 | 2.65 | 14.6 | -0.679
11 | CCCC(=O)NCc1cc(Br)c(OC)c(OC)c1 | -2.9 | 8 | -3.19 | 14.4 | 6.72 | 15.6 | 5.41 | 25.5 | 2.73 | 13.6 | -8.52
12 | O=C(CSC1=NS(=O)(=O)c2cc(F)ccc2N1)c1ccc(Cl)cc1 | -1.43 | 0 | 2.41 | -0.28 | -5.42 | 4.52 | 6.44 | 11.1 | 4.23 | 11.5 | -7.8
13 | Cc1n[nH]c(C)c1-c1cnc(CC2CCN(C)C2)cn1 (stereo unspecified) | -1.87 | 2.67 | 9.74 | 4.94 | 3.94 | -3.5 | 0.793 | -2.19 | 4.25 | 6.41 | -1.01
14 | Cc1nn(C)c(C)c1C1CCCN1CCCc1nc2ccccc2o1 (stereo unspecified) | -7.27 | 8.11 | -11.9 | 17.9 | 5.38 | -10 | 8.47 | 13.8 | 11.3 | 23.5 | -12.9
15 | Cn1ccnc1SCc1nc(C(C)(C)NC(=O)OC(C)(C)C)no1 | -5.41 | 18.7 | -1.15 | 21.2 | 5.94 | 2.08 | 10.6 | 21.2 | 6.01 | 16.1 | -9.46
16 | CCN(C1CCS(=O)(=O)C1)S(=O)(=O)c1cccc2cc(C)cnc12 (stereo unspecified) | -4.6 | 21.1 | 5.96 | -4.93 | -4.01 | 3.96 | 4.99 | 14.3 | 6.4 | 18.5 | -6.57
